{
  "source": "ChEMBL document CHEMBL2218924",
  "about": "“A broad activity screen in support of a chemogenomic map for kinase signalling research and drug discovery” (Biochem J, 2013)",
  "key": {"[1]": {"molecular_target": "T1, Ephrin type-A receptor 3 (Homo sapiens) (UniProt P29320)", "T1 sequence (whole entry)": "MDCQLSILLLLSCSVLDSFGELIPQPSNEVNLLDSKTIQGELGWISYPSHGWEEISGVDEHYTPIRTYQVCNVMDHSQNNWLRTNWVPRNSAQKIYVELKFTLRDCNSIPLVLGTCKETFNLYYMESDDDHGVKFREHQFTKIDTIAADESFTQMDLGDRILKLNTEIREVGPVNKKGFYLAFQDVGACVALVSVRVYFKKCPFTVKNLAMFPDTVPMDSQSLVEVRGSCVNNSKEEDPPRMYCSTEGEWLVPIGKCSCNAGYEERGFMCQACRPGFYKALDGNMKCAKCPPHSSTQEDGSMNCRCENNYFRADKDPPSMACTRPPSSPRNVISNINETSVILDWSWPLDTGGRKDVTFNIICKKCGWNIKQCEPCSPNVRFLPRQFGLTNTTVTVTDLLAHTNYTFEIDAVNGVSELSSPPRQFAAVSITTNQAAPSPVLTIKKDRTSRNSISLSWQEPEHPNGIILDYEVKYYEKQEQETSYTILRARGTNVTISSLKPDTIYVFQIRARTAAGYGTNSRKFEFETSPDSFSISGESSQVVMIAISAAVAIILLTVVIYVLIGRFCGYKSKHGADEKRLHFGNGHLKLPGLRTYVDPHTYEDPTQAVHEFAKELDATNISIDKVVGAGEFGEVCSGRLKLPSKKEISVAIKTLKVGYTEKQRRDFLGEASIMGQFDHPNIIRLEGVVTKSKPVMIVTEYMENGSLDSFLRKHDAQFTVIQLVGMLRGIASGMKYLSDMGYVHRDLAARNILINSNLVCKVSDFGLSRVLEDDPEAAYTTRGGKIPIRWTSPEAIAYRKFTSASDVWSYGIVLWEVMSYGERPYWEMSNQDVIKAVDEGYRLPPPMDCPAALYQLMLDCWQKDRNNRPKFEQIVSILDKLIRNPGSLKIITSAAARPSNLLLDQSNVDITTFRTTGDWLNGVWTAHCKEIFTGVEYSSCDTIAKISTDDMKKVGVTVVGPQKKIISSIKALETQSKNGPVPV", "conditions": "at 10 µM"}, "[2]": {"molecular_target": "Ephrin type-A receptor 4 (Homo sapiens) (UniProt P54764)", "sequence (P54764 whole entry)": "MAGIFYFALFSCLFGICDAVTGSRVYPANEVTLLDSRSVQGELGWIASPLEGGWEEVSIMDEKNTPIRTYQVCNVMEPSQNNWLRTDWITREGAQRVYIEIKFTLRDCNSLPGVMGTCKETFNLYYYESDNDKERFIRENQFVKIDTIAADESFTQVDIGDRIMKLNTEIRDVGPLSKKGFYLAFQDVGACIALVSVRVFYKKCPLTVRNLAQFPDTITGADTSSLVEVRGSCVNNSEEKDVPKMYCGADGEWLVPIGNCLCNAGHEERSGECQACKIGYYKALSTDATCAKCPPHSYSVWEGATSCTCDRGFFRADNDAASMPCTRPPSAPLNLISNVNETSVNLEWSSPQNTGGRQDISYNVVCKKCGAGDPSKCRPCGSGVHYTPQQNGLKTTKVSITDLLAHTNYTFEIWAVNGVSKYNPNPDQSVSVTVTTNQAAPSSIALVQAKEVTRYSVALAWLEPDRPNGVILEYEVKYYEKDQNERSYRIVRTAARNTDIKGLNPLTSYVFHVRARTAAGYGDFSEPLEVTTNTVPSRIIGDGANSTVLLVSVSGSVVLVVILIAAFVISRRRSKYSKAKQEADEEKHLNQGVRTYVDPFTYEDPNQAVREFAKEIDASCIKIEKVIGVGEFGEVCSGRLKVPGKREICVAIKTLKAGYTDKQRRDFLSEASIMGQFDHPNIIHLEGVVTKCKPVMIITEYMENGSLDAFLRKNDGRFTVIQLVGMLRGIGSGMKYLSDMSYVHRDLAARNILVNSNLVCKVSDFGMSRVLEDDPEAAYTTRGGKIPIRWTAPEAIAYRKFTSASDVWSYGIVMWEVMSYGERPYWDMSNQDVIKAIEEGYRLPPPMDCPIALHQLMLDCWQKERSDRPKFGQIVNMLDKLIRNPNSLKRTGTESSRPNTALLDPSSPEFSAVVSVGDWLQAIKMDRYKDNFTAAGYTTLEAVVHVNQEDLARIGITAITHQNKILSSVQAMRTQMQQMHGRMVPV", "conditions": "at 1 µM"}, "[3]": {"molecular_target": "Ephrin type-A receptor 4 (Homo sapiens) (UniProt P54764)", "conditions": "at 10 µM"}, "[4]": {"molecular_target": "Ephrin type-A receptor 5 (Homo sapiens) (UniProt P54756)", "sequence (P54756 whole entry)": "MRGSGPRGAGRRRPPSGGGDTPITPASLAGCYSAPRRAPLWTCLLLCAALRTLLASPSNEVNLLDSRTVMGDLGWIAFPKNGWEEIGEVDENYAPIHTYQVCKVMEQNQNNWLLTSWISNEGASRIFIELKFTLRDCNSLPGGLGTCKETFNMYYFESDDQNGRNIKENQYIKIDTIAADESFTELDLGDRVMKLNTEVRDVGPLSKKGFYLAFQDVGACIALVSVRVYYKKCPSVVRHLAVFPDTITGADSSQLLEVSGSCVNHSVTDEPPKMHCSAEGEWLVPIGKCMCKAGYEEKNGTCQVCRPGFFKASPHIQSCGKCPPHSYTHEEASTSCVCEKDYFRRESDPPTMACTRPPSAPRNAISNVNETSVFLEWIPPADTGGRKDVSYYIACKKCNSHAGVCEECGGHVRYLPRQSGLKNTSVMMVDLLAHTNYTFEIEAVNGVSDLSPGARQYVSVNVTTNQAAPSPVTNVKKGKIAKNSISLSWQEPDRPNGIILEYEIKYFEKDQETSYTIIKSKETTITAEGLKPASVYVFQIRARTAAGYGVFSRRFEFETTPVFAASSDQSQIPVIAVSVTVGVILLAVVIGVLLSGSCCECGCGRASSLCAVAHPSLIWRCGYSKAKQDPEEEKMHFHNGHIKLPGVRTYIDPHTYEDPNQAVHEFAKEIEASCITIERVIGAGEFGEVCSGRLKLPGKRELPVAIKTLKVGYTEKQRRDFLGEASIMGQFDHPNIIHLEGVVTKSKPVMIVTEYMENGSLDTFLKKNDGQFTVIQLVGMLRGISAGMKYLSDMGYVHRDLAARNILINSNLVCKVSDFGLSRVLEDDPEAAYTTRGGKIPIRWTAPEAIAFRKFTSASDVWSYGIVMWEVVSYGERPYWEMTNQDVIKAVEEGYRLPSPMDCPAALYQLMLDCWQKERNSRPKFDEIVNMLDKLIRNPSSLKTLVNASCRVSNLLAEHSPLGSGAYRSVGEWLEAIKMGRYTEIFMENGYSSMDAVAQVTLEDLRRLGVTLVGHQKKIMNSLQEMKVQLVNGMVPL", "conditions": "at 1 µM"}, "[5]": {"molecular_target": "Ephrin type-A receptor 5 (Homo sapiens) (UniProt P54756)", "conditions": "at 10 µM"}, "[6]": {"molecular_target": "Ephrin type-A receptor 7 (Homo sapiens) (UniProt Q15375)", "sequence (Q15375 28-998 limits assumed)": "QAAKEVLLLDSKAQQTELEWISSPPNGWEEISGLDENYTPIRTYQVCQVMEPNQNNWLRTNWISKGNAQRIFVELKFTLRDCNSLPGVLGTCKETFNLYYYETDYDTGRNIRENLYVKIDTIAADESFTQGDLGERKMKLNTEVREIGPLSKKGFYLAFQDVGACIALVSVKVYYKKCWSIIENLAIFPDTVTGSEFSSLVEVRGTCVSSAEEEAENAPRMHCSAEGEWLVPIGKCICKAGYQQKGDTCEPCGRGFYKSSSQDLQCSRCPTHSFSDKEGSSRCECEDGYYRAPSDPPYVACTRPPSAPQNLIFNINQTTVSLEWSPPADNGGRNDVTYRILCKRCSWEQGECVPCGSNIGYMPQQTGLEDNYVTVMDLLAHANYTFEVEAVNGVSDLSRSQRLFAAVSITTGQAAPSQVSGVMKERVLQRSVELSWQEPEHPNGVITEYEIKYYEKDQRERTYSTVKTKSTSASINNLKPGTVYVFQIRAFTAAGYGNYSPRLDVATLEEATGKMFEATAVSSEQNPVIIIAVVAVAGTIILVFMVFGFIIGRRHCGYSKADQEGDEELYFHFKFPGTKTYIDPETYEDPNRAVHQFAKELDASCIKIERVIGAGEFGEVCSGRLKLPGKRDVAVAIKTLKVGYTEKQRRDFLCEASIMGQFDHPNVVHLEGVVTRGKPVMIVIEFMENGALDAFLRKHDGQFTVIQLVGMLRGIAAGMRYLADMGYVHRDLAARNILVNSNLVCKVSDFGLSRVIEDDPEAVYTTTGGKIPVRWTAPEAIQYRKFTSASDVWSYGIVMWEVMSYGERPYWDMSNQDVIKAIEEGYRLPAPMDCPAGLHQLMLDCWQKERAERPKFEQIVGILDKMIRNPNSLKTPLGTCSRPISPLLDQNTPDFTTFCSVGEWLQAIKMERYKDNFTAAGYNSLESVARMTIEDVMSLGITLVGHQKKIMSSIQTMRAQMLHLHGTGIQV", "conditions": "at 1 µM"}, "[7]": {"molecular_target": "Ephrin type-A receptor 7 (Homo sapiens) (UniProt Q15375)", "conditions": "at 10 µM"}, "[8]": {"molecular_target": "T2, Ephrin type-A receptor 8 (Homo sapiens) (UniProt P29322)", "T2 sequence (whole entry)": "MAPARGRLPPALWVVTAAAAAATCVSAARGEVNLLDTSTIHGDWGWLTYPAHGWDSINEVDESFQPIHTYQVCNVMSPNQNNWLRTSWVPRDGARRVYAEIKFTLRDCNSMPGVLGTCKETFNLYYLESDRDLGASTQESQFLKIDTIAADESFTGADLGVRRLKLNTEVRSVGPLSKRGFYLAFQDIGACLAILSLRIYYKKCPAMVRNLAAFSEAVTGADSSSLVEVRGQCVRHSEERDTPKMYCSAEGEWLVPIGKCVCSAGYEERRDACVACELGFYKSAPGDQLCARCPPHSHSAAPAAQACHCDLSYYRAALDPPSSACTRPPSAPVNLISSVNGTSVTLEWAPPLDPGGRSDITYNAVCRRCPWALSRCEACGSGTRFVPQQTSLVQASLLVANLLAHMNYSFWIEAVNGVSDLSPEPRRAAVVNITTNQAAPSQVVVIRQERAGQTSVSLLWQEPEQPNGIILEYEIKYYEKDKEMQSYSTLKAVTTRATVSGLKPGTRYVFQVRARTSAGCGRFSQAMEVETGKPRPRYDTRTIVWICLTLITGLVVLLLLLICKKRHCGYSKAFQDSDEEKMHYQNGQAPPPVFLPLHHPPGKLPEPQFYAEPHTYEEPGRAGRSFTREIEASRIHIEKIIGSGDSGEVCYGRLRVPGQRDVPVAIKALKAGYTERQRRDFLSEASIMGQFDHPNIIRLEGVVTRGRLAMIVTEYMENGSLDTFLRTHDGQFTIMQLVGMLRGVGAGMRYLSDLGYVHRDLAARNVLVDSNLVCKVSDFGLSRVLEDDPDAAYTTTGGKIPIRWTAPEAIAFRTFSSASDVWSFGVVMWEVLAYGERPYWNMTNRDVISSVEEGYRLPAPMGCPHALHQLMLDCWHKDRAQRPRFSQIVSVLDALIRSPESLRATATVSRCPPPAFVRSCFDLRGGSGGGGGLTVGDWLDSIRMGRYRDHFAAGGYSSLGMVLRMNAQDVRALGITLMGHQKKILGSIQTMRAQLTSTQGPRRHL", "conditions": "at 1 µM"}, "[9]": {"molecular_target": "T2, Ephrin type-A receptor 8 (Homo sapiens)", "conditions": "at 10 µM"}, "[10]": {"molecular_target": "T3, Ephrin type-B receptor 1 (Homo sapiens) (UniProt P54762)", "T3 sequence (whole entry)": "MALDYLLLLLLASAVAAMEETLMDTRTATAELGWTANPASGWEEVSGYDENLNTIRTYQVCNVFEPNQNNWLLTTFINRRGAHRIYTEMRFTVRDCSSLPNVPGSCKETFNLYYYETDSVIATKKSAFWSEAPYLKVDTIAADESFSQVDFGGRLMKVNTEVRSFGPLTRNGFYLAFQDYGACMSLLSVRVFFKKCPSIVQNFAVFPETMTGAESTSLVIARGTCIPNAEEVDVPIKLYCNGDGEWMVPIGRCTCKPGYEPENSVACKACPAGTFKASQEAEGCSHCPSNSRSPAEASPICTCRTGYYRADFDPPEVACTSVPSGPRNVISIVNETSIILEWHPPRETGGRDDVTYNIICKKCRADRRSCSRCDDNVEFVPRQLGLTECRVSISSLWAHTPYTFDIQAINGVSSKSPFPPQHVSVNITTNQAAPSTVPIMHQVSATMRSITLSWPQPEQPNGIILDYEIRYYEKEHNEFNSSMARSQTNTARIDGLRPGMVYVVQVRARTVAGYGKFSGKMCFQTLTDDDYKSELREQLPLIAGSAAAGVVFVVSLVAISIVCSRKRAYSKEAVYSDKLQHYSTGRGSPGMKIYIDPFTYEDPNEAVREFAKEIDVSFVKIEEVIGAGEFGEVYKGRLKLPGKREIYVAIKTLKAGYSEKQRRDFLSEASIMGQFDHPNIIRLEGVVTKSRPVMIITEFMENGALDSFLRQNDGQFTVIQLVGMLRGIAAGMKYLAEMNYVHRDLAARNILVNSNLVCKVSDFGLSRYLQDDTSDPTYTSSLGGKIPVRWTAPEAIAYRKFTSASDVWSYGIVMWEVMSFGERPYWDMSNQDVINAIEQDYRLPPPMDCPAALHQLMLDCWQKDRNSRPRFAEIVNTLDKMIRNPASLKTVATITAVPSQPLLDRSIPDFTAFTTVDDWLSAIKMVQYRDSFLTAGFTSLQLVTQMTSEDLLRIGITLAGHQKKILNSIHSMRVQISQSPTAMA", "conditions": "at 1 µM"}},
  "data": [
    {"smiles": "O=C1NC(=O)/C(=C\\c2ccc3nccnc3c2)S1", "values": [
      {"measurement": "residual activity", "setting": "[1]", "value": 87, "unit": "%"},
      {"measurement": "residual activity", "setting": "[2]", "value": 108, "unit": "%"},
      {"measurement": "residual activity", "setting": "[3]", "value": 106, "unit": "%"},
      {"measurement": "residual activity", "setting": "[4]", "value": 132, "unit": "%"},
      {"measurement": "residual activity", "setting": "[5]", "value": 101, "unit": "%"},
      {"measurement": "residual activity", "setting": "[6]", "value": 97, "unit": "%"},
      {"measurement": "residual activity", "setting": "[7]", "value": 94, "unit": "%"},
      {"measurement": "residual activity", "setting": "[8]", "value": 88, "unit": "%"},
      {"measurement": "residual activity", "setting": "[9]", "value": 94, "unit": "%"},
      {"measurement": "residual activity", "setting": "[10]", "value": 115, "unit": "%"}
    ]}
  ]
}
